Screens: PubChem, The Scripps Research Institute Molecular Screening Center
A selection: hits, their analogues and other compounds. The true share with any hit is near 3.5%.
GPR151 activ: activators of human GPR151; PathHunter beta-arrestin GPR151 cells, luminescence; AID 1508602; 650,000 tested, 1% active; activation, % at 11.2 µM; Q8TDV0; in the data active = activation above about 4.9%;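 also: 0% = median of compound wells and 100% = cells with positive control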
FBW7 act: activators of human E3 ligase FBW7. Q969H0. AlphaScreen FBW7–phospho-cyclin E peptide binding, activator screen. normalized activity (activation), % at 26.1 µM. 650,000 tested, 0.13% active; in the data active = normalized activity above about 1.9%;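 also: purified mutant Fbw7 with reduced substrate affinity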
TEAD-YAP inh: TEAD-YAP interaction inhibition; HEK-TIYL cells, TEAD-Gal4/YAP UAS-luciferase luminescence; inhibition, % at 9.12 µM; 640,000 tested, 1.4% active; AID 1259422; in the data active = inhibition above about 32%;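 also: 0% = median of test compound wells and 100% = reference inhibitor wells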
MITF primary: human MITF inhibition, primary screen; O75030; AlphaScreen MITF homodimerization, bead proximity signal; inhibition, % at 2.6 µM; 650,000 tested, 0.91% active; AID 1259374; in the data active = inhibition above about 50%;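 also: 0% = vehicle wells with protein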
Target sequence (O75030 whole entry, looked up): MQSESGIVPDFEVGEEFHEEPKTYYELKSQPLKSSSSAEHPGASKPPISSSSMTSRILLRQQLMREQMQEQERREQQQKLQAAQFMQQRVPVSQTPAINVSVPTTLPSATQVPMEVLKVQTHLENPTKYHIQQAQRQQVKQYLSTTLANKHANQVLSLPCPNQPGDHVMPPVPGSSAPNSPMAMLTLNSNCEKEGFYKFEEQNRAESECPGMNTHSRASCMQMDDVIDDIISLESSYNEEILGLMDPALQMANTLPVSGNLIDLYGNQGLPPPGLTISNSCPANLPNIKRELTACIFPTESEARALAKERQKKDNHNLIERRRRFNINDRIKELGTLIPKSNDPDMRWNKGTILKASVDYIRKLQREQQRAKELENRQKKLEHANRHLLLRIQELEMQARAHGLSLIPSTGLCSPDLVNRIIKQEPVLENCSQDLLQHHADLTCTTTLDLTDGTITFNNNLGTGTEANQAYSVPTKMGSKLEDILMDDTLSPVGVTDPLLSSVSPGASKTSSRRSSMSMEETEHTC
An asterisk follows results filed as active.

`O=C(CNc1ccc(Br)cc1)N/N=C/c1ccc(O)cc1O` gave GPR151 activ 0, FBW7 act 0, TEAD-YAP inh 16 and MITF primary 11.
For O=C(Nc1ccc(Br)cn1)c1ccc(C2CCCCC2)cc1 the results were GPR151 activ 1, FBW7 act 1, TEAD-YAP inh 10 and MITF primary 15.
For CCN(CC)c1ccc(N=Nc2ncn[nH]2)cc1 the results were GPR151 activ -1, FBW7 act -2, TEAD-YAP inh 44* and MITF primary 36.
Screening O=C(N1N=C(c2ccc(Br)cc2)CC1c1ccc(Br)cc1)C12CC3CC(CC(C3)C1)C2 (configuration not stated) returned GPR151 activ 1, FBW7 act 0, TEAD-YAP inh -12 and MITF primary -10.
Screening N#C/C(=C\c1cccnc1)c1nnc2n1CCCCC2 returned GPR151 activ 3, FBW7 act 0, TEAD-YAP inh -15 and MITF primary -13.
Cc1nc(NCC2COc3ccccc3O2)c2c(C)c(C)sc2n1 (configuration not stated) was read as GPR151 activ 3, FBW7 act 0, TEAD-YAP inh 47* and MITF primary -12.
For COc1ccc(-c2cnc(SCCNC(=O)CCCc3ccccc3)[nH]2)cc1 the results were GPR151 activ -1, FBW7 act 0, TEAD-YAP inh -13 and MITF primary -10.
`Cc1cc(CN2CCC(Oc3ccc(C(=O)NCc4ccncc4)cc3)CC2)oc1C` gave GPR151 activ 0, FBW7 act 0, TEAD-YAP inh 33* and MITF primary -13.
`CCOC(=O)N1CCC(Nc2c(Nc3ccc(OC)cc3)c(=O)c2=O)CC1` gave GPR151 activ 1, FBW7 act 0, TEAD-YAP inh -4 and MITF primary 0.
`CC(NC(=O)/C(=C/c1ccccc1)NC(=O)c1cccc(Br)c1)C(=O)O` (configuration not stated) gave GPR151 activ 0, FBW7 act 0, TEAD-YAP inh 0 and MITF primary 14.
Screening COc1cc(Nc2nc(NC3CCC(O)CC3)nc3c2ncn3-c2ccsc2)cc(OC)c1OC (configuration not stated) returned GPR151 activ 0, FBW7 act 0, TEAD-YAP inh 68* and MITF primary 15.
`COc1ccc(Nc2c3c4c(cccc4[nH]c2=O)C(=O)c2ccccc2-3)cc1` gave GPR151 activ 1, FBW7 act 0, TEAD-YAP inh 55* and MITF primary 3.
`Cc1ccc(C(=O)NC(=S)Nc2cc(-c3nc4ncccc4o3)ccc2Cl)cc1` gave GPR151 activ 0, FBW7 act 0, TEAD-YAP inh -1 and MITF primary -7.
For O=C(O)c1ccccc1C(=O)Nc1nc(-c2ccc(Br)cc2)cs1 the results were GPR151 activ 1, FBW7 act 2.1*, TEAD-YAP inh 4 and MITF primary 0.
Screening CCc1ccc(-c2cn3cc(C)ccc3n2)cc1 returned GPR151 activ -2, FBW7 act 0, TEAD-YAP inh -1 and MITF primary -104.
`CC(C)CNC(=O)c1ccc2c(c1)CC(c1nc3ccc(-c4ccnc(N)n4)cc3[nH]1)CO2` (configuration not stated) gave GPR151 activ -1, FBW7 act 2.3*, TEAD-YAP inh -8 and MITF primary 0.
`CC(=O)c1c(C)[nH]c(C(=O)CSc2nnnn2-c2cccc(C)c2)c1C` gave GPR151 activ 2, FBW7 act 0, TEAD-YAP inh 33* and MITF primary 11.
Cc1cc(OCC(=O)Nc2ccc(S(=O)(=O)Nc3onc(C)c3C)cc2)cc(C)c1Cl was read as GPR151 activ 0, FBW7 act 0, TEAD-YAP inh 1 and MITF primary -6.
Cc1cc(=O)oc2ccc(OC(=O)COc3ccc(F)cc3)cc12 was read as GPR151 activ 4, FBW7 act 0, TEAD-YAP inh -5 and MITF primary 4.
Screening COc1ccc(/C=C\c2nc(O)c([N+](=O)[O-])c(=O)[nH]2)cc1O returned GPR151 activ -1, FBW7 act 0, TEAD-YAP inh 1 and MITF primary -9.
Screening Cn1nc(-c2ccc(Cl)cc2)cc1NC(=O)Cn1c2ccccc2c(=O)c2ccccc21 returned GPR151 activ 0, FBW7 act 1, TEAD-YAP inh -3 and MITF primary 0.
`CC(C)c1ccc(/C=C2\N=C(c3ccc(Br)cc3)OC2=O)cc1` gave GPR151 activ 1, FBW7 act 0, TEAD-YAP inh -5 and MITF primary 10.
For Cc1ccc(N2C(=N)S/C(=C/c3sccc3C)C2=O)cc1C the results were GPR151 activ -1, FBW7 act 0, TEAD-YAP inh -11 and MITF primary 0.
O=C(Nc1ccc(NC(=O)c2ccc(Cl)cc2)nc1)c1ccncc1 was read as GPR151 activ 1, FBW7 act 0, TEAD-YAP inh -2 and MITF primary -4.
Screening CN(C)c1ccc(/C=N/Nc2cccc3cccnc23)cc1 returned GPR151 activ -5, FBW7 act 0, TEAD-YAP inh 37* and MITF primary 5.
`O=c1c2cccc3c2c(nn1CCN1CCCCC1)-c1ccccc1-3` gave GPR151 activ 0, FBW7 act 0, TEAD-YAP inh 80* and MITF primary 18.
Screening CC(=O)N1CCN(c2c(C)c(C)nc3c(-c4ccc(C)cc4)c(C)nn23)CC1 returned GPR151 activ 0, FBW7 act 0, TEAD-YAP inh -5 and MITF primary -6.
`COc1ccc(N2CCN(C(=O)c3ccc(CS(=O)c4ccccc4)o3)CC2)cc1` (configuration not stated) gave GPR151 activ 0, FBW7 act 0, TEAD-YAP inh 46* and MITF primary 8.
For COc1ccc(-c2nc3ncnc(NCc4cccc(C(F)(F)F)c4)c3[nH]2)cc1 the results were GPR151 activ -1, FBW7 act 0, TEAD-YAP inh 46* and MITF primary 4.
`Cc1ccc2nc(SCC(=O)Nc3ncc(C)s3)c(C#N)cc2c1` gave GPR151 activ 0, FBW7 act 3.8*, TEAD-YAP inh -73 and MITF primary 7.
`COc1cc(C(=O)NN=C2CCCCCC2)cc(OC)c1OC` gave GPR151 activ 0, FBW7 act 0, TEAD-YAP inh 60* and MITF primary 0.
`COC(=O)Cn1c(O)c(N=NC(=O)CNC(=O)c2cccnc2)c2ccccc21` gave GPR151 activ -1, FBW7 act 0, TEAD-YAP inh -2 and MITF primary -6.
CN(C)CCNc1ccn2ncc(-c3ccc4c(c3)OCO4)c2n1 was read as GPR151 activ -1, FBW7 act 2.0*, TEAD-YAP inh -3 and MITF primary -1.
Screening CCOc1ccc(S(=O)(=O)Nc2ccc3nc(C)n(-c4ccc(F)cc4)c(=O)c3c2)c(OCC)c1 returned GPR151 activ -1, FBW7 act 1, TEAD-YAP inh 50* and MITF primary 25.
`COCCCNC(=O)c1cccn2c(=O)c3cc4ccccc4cc3nc12` gave GPR151 activ 1, FBW7 act 0, TEAD-YAP inh 36* and MITF primary -5.
